INS promoter inh = inhibitors of insulin promoter-driven GFP, primary screen, imaging, TRM-6 cells (human fetal islet line), eGFP reporter, cell count. hit rate 0.9% among 130,000. inhibition, % at 2 µM. reporter expression induced with tamoxifen;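 active = inhibition above the mean plus 3 SD, with well images judged a real hit on visual review, cut at about 60% in these data, passing the limit was not always enough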
WT yeast gro inh = growth inhibition of WT strain, primary screen, mitochondrial fusion inhibitor project, WT and mutant strains, chemical genetic; hit rate 2.1% among 190,000; inhibition, % at 10 µM; mitochondrial fusion phenotypic screen; in the data active = inhibition above about 58%; tested in S. cerevisiae
Autophagy mod = autophagy modulators in MEF cells, primary screen, imaging, high-content, MEF GFP-LC3 | calls only at 10 µM (by protocol) | AID 463193, 2010 | hit rate 0.98% among 190,000 | MEF GFP-LC3 puncta imaging; test concentration mostly 10 µM;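 active = percentage of spot-positive cells more than 3 SD above its plate mean, without a fluorescence outlier flag or 80% toxicity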;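 note: spot-positive cell cutoff set from DMSO-treated cells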
Lmaj promast = Leishmania major promastigote growth inhibition, primary screen; inhibition, % at 10 µM; Leishmania major promastigotes, resazurin fluorescence viability; hit rate 9% among 200,000; in the data active = inhibition above about 50%;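 note: promastigotes grown with compound for 44 hours at 28 °C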
Insulin prom up = insulin promoter activators in MIN6 cells, imaging, high-content screening, mouse beta cells; MIN6 insulin promoter-GFP reporter; active compounds read high; z-score at 5 µM; hit rate 0.3% among 190,000;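 active = z-score above 3 at 5 µM with at least 500 cells counted in the well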
* hit, by the source's call; i = inactive; . = no result given; + = active, no number. Rows were chosen to be rich in hits. Some 11% of all compounds tested hit in one or more screens of this group.

SMILES	INS promoter inh	WT yeast gro inh	Autophagy mod	Lmaj promast	Insulin prom up
COc1ccc(F)cc1C(=O)C1CCCN(Cc2ccc3c(c2)OCCO3)C1 (stereo not drawn)	.	9	i	104*	0.12
COc1cc(CNC(C)(C)CO)cc(Br)c1OCc1ccc(Cl)cc1Cl	20	94*	i	100*	-0.39
O=[N+]([O-])c1ccc(/C=N/Nc2ccc3ccccc3c2)o1	i	18	i	-5	2.9
CC(C)(C)NS(=O)(=O)c1ccc(NC(=O)C2CCCCC2)cc1	.	21	i	1	-0.55
Nc1c(C(=O)NC23CC4CC(CC(C4)C2)C3)sc2nc3c(c(C(F)(F)F)c12)CCC3	-13	-18	+	-6	0.21
CC(NC(=O)c1ccccc1)c1nc2ccccc2n1Cc1ccccc1F (stereo not drawn)	-36	-5	i	53*	-0.85
CCOC(=O)N1CCC(=NNc2ncc(C(F)(F)F)cc2Cl)CC1	-33	11	i	-13	0.34
CCC(=O)N(C1=C(NC(C)C)C(=O)c2ccccc2C1=O)C(C)C	.	-16	i	4	-0.88
COc1ccc(NC(=O)Cn2nnc(-c3ccccc3N)n2)cc1OC	-19	9	i	7	0.04
Cc1ccc2c(c1)C(c1ccccc1)N(C(=O)c1ccc(Br)o1)CC(=O)N2 (stereo not drawn)	.	-2	i	95*	0.79
Cc1cc(C)cc(-n2c(C)cc(/C=N/NC(=O)CN(c3c(C)cccc3C)S(C)(=O)=O)c2C)c1	-11	60*	i	41	-0.46
O=C(CSc1nc(O)c(C2CCCCC2)c(=O)[nH]1)N1CCOCC1	43	-5	i	-9	0.42
O=C(Nc1cc(Cl)ccc1O)c1cc2n(n1)C(C(F)(F)F)CC(c1ccc3c(c1)OCO3)N2 (stereo not drawn)	0	34	i	84*	0.01
CCOC(=O)C(C)/C(C)=N\Nc1ccc([N+](=O)[O-])cc1[N+](=O)[O-] (stereo not drawn)	.	-10	i	2	0.09
CCOc1cc(/C=C2/C(=O)ON=C2C)ccc1OCc1ccccc1F	31	11	i	58*	2.8
N#C/C(=C/c1cn(CC(=O)O)c2ccccc12)C(=O)NCc1ccccc1	17	-11	i	6	0.09
O=C(c1cc2ccccc2[nH]1)N1CCOCC1	.	14	i	-11	-0.22
CCN(CC)S(=O)(=O)c1ccc(/C=C/C(=O)Nc2ccc(Br)cc2F)cc1	26	1	i	99*	-1.5
Cc1[nH]c2ccc(-c3nnc(SCC(=O)NCc4ccco4)n3Cc3ccccc3)cc2c1C	14	-3	i	97*	0.47
Cn1nc([N+](=O)[O-])nc1Sc1nnnn1-c1ccc(C(=O)O)cc1	.	-10	i	2	1.1
O=C(CCCN1C(=O)c2cccc3cccc(c23)C1=O)N1CCN(c2ccccc2O)CC1	-8	11	i	70*	-0.36
O=C(NC(=S)NCc1ccccc1)C1CCCCC1	.	7	i	15	0.7
N=C1C(c2ccccc2)=C(O)CN1CCCO	.	8	i	-6	0.16
COc1ccc(OC)c(/C=N/NC(=O)c2cc3c(OC)c(OC)ccc3[nH]2)c1	-28	10	i	72*	-0.39
Cc1cccnc1Sc1c([N+](=O)[O-])ncn1C	3	-8	i	-4	.
SMILES	INS promoter inh	WT yeast gro inh	Autophagy mod	Lmaj promast	Insulin prom up
CN(C)c1ccc(/C=C/c2nnnn2-c2ccccc2)cc1	10	7	i	56*	-0.57
Cc1ccc(C)c(NC(=S)NC(NC(=O)OCc2ccccc2)C(Cl)(Cl)Cl)c1 (stereo not drawn)	-59	-9	i	58*	-0.08
Cc1ccc(NC(=O)CSCC(=O)NCCc2ccccn2)c(C)c1	.	-16	i	-9	-0.1
OCC1(CCOc2ccccc2)CCN(Cc2ccc3cccc(F)c3n2)CC1	.	-2	i	82*	-0.84
Cc1cccc(N(C(=O)CCC(=O)Nc2cc(C)on2)C(C(=O)NC2CCCC2)c2ccc(C)o2)c1 (stereo not drawn)	.	23	i	89*	-0.51
N#C/C(=C\C1=C(N2CCOCC2)C(=C/c2cccc([N+](=O)[O-])c2)/CC1)C(=O)Nc1ccccc1F	i	13	+	-6	3.1*
O=[N+]([O-])c1ccc(N2CCN(S(=O)(=O)c3ccccc3[N+](=O)[O-])CC2)cc1NCc1cccnc1	-7	-10	i	68*	-0.1
CC1(C)CC(=O)C2=C(C1)NC(Nc1nc3ccccc3o1)=NC21CCCCC1	36	2	i	59*	-1.9
CCOC(=O)CN(C)C(=O)CCc1nnc(-c2ccsc2)o1	-31	59*	i	-3	-0.53
CCOC(=O)c1c(C)oc2c1c(C=NCCC(=O)O)c(O)c1ccccc12	-61	4	i	-4	.
O=C(NC(=S)Nc1ccccc1N1CCCC1)c1ccc([N+](=O)[O-])cc1	37	18	i	16	-0.36
